The source of these data is PubChem BioAssay.

The source made the active and inactive calls.

The test system of test [1] is Plasmodium falciparum Sir2 (PF13_0152, Sir2A). The test can be described thus: pfSir2 binders on small-molecule microarrays, primary screen, biochemical, small-molecule microarray, 635 nm fluorescence (AID 1098).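 Further: score merges spot fluorescence intensity with its signal-to-noise ratio.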 The settings on record: small-molecule microarray binding, fluorescence 635 nm; higher = more signal.
Test [2] can be described thus: small-molecule microarray binders of probe aDKK1, primary screen, biochemical, biotinylated probe, 635/667 nm fluorescence (AID 1099).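 Further: score merges 667nm spot fluorescence with signal to noise across triplicate slides.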 The settings on record: higher = more signal.
A short description of test [3]: small-molecule microarray binders of probe aCHRDL2, primary screen, biochemical, biotinylated probe, 635/667 nm fluorescence (AID 1100). The settings on record: higher = more signal.
Test [4] in a line: splicing luciferase reporter signal modulators, primary screen, spliceosome inhibition project, cell-based, HEK293, splice +/- reporter (AID 1101).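 Further: HEK293 cells carrying a splicing-competent luciferase reporter gene; test concentration not given here.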 The conditions noted are these: luminescence, 24 h, higher = more signal, called active from +8 up or from −8 down. (In general: In a reporter assay the amount or activity of a reporter protein is the signal.)
Test [5] deals with Fibroblast growth factor 10 (Homo sapiens) (UniProt O15520). In words: FGF10 binders on small-molecule microarrays, primary screen, biochemical, small-molecule microarray, 635 nm fluorescence (AID 1102). The conditions noted are these: FGF10 binding, fluorescence 635 nm, higher = more signal.
Sequence of Fibroblast growth factor 10 (Homo sapiens) (O15520 whole entry, looked up): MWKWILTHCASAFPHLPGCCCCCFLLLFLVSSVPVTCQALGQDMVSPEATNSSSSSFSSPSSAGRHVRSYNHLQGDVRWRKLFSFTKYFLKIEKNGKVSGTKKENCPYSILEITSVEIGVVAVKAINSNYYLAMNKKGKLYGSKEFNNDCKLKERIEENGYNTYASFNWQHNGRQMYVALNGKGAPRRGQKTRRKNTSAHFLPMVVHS
For test [6], the system named is glycogen synthase kinase-3 (GSK3A per assay name; protocol says GSK3B). In words: GSK3 binders on small-molecule microarrays, primary screen, biochemical, small-molecule microarray, 635 nm fluorescence, GSK3A (AID 1103). Further: the record names both GSK3A and GSK3B. The conditions noted are these: small-molecule microarray binding, fluorescence 635 nm; higher = more signal.
The target of test [7] is Epidermal growth factor receptor (Homo sapiens) (UniProt P00533). The test can be described thus: EGFR binders on small-molecule microarrays, primary screen, biochemical, small-molecule microarray, 635 nm fluorescence (AID 1104).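 Further: score merges 667 nm emission intensity with spot signal to noise over triplicate slides.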 The settings on record: EGFR binding, higher = more signal.
Sequence of Epidermal growth factor receptor (Homo sapiens) (P00533 whole entry, looked up): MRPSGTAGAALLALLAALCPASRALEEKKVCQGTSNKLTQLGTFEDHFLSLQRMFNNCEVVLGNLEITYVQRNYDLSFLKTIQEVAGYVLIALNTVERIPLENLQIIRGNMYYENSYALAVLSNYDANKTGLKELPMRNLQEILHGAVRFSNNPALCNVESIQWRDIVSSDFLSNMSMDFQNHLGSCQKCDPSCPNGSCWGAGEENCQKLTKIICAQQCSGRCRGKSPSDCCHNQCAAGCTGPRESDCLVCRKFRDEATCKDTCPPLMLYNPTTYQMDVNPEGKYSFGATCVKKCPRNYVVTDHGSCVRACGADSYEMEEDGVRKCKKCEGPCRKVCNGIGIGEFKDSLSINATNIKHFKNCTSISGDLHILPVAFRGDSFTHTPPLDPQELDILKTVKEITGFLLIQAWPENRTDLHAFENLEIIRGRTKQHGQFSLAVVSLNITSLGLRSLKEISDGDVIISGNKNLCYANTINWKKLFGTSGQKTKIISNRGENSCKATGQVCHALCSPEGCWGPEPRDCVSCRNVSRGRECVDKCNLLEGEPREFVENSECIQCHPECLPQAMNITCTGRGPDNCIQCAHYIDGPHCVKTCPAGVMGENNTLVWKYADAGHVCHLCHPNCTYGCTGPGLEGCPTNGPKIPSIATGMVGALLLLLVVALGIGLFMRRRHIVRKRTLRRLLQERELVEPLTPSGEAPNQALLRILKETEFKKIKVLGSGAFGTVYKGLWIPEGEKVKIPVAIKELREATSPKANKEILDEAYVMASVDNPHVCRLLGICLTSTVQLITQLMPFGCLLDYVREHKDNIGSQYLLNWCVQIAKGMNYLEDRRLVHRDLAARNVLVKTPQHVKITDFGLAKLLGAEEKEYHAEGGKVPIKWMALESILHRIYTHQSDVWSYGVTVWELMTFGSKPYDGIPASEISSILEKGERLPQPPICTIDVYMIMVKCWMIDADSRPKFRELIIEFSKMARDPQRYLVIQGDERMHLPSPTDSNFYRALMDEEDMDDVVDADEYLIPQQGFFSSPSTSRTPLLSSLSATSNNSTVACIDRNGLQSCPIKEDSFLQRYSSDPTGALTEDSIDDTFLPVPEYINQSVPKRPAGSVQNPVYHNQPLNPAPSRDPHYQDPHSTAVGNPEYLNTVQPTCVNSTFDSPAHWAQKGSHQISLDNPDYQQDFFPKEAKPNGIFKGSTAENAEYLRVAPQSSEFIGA
The target in test [8] is Follistatin-related protein 3 (Homo sapiens) (UniProt O95633). The test can be described thus: FSTL3 binders on small-molecule microarrays, primary screen, biochemical, small-molecule microarray, 635 nm fluorescence (AID 1105).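 Further: score merges emission near 667 nm and signal to noise per printed spot across three slides.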 The conditions noted are these: FSTL3 binding, higher = more signal.
Sequence of Follistatin-related protein 3 (Homo sapiens) (O95633 whole entry, looked up): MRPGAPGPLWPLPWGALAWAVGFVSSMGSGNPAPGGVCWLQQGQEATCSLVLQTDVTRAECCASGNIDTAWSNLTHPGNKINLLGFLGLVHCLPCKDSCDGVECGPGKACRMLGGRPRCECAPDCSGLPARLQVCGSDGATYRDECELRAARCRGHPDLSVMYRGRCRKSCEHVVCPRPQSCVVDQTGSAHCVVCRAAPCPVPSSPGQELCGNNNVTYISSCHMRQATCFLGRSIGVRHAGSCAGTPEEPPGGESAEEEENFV
In test [9] the target is Dickkopf-related protein 1 (Homo sapiens) (UniProt O94907). The test can be described thus: DKK1 binders on small-molecule microarrays, primary screen, biochemical, small-molecule microarray, 635 nm fluorescence scan (AID 1106).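 Further: score merges emission near 667 nm with signal to noise over three replicate slides.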 The settings on record: DKK1 binding, higher = more signal.
Sequence of Dickkopf-related protein 1 (Homo sapiens) (O94907 whole entry, looked up): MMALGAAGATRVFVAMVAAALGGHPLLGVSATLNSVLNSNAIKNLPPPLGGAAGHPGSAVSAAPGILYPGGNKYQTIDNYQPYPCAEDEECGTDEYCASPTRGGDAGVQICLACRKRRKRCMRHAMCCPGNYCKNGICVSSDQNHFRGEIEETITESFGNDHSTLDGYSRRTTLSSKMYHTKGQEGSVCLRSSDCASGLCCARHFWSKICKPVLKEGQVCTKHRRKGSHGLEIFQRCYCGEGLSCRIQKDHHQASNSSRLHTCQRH
The subject of test [10] is Inhibin beta A chain (activin A). The test can be described thus: INHBA (activin A) binders on microarrays, primary screen, biochemical, small-molecule microarray, 635 nm fluorescence scan (AID 1107).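 Further: mouse activin A protein probed at 4.33 µg/mL on printed slides; score merges bound-protein fluorescence near 667 nm with spot signal-to-noise.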 The conditions noted are these: small-molecule microarray binding, higher = more signal.
The test system of test [11] is Human papillomavirus type 1a protein E7 (residues 44-93). In words: HPV1a E7 fragment binders on microarrays, primary screen, biochemical, small-molecule microarray, residues 44-93, 635 nm fluorescence (AID 1108).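 Further: E7 fragment applied at 1 µg/mL in TBST for 1 h at 4 C; score combines spot fluorescence with its signal to noise ratio.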 The settings on record: small-molecule microarray binding, fluorescence 635 nm; higher = more signal.
A short description of test [12]: modulators of HCV replicon luciferase signal, primary screen, HCV replication inhibitor project, Huh7 cells, luciferase reporter (AID 1109).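 Further: huh7 hepatoma cells harbouring a luciferase neomycin HCV replicon reporter; luciferase luminescence as measure of HCV replicon replication; test concentration not given here.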 The settings on record: 48 h, higher = more signal. A general note: In antiviral work, replicon cells carry a viral genome segment that copies itself.
Test [13] addresses Left-right determination factor 2 (Homo sapiens) (UniProt O00292). The test can be described thus: LEFTY2 binders on small-molecule microarrays, primary screen, biochemical, small-molecule microarray, 635 nm fluorescence scan (AID 1110). The settings on record: LEFTY2 binding, higher = more signal.
In test [14] the target is Calmodulin-1 (Homo sapiens) (UniProt P0DP23). The test can be described thus: CALM1 binders on microarrays, EGTA buffer, profiling panel, biochemical, small-molecule microarray, Cy5-labelled CALM1 (AID 1111).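 Further: labelled calmodulin applied in Tris saline Tween buffer holding calcium plus EGTA and DTT.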 The conditions noted are these: Cy5-CALM1 binding fluorescence, higher = more signal.
Test [15] has the same target. The test can be described thus: calcium-bound CALM1 binders on microarrays, profiling panel, artefact control for SMM control-protein annotation, biochemical, small-molecule microarray, Cy5-labelled CALM1, plus calcium (AID 1112).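 Further: score merges spot fluorescence with signal to noise from triplicate slides.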 The conditions noted are these: Cy5-CALM1 binding fluorescence, higher = more signal.
The nature of test [16]: small-molecule microarray binders of probe aWnt5a, primary screen, biochemical, biotinylated probe, 635/667 nm fluorescence (AID 1113).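 Further: score merges 667 nm fluorescence intensity with signal-to-noise per printed feature.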 The settings on record: higher = more signal.
The nature of test [17]: small-molecule microarray binders of probe aShh, primary screen, biochemical, biotinylated probe, 635/667 nm fluorescence (AID 1114).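 Further: probe is biotin-labelled aShh protein from a stem cell growth factor screen; measures binding of labelled protein to compounds printed on the slide; score merges feature fluorescence at 667 nm with signal-to-noise.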 The conditions noted are these: higher = more signal.
Test [18] is described as follows: small-molecule microarray binders of probe aNog, primary screen, biochemical, biotinylated probe, 635/667 nm fluorescence (AID 1115).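 Further: probe is biotinylated aNog protein used at 0.15 µg/mL for 1 h at 4 C; z-score combines 667 nm fluorescence of each spot with its signal to noise.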 The conditions noted are these: higher = more signal.
In test [19] the target is Torsin-1A-interacting protein 1 (Homo sapiens) (UniProt Q5JTV8). In words: LAP1 binders from COS7 cell lysate, primary screen, small-molecule microarray, 635/667 nm fluorescence (AID 1116). The settings on record: COS7-hLAP1 lysate binding, 635 nm fluorescence, higher = more signal.
Sequence of Torsin-1A-interacting protein 1 (Homo sapiens) (Q5JTV8 whole entry, looked up): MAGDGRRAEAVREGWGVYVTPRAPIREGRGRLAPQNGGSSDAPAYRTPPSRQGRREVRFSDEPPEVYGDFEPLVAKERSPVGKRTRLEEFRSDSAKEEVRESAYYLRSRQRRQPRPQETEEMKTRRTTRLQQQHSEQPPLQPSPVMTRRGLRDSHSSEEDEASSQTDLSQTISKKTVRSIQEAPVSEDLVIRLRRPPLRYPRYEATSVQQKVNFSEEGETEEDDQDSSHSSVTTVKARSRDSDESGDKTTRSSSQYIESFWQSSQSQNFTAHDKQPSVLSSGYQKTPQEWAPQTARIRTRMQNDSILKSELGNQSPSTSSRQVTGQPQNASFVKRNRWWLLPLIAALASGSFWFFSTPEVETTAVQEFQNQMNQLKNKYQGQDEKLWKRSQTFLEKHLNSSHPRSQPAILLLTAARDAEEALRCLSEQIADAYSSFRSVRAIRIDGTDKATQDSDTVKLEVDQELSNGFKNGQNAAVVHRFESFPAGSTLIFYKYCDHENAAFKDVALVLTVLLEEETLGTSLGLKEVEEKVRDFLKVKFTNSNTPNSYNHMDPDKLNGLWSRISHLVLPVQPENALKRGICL
For test [20], the target named is Alpha-bungarotoxin (Bungarus multicinctus) (UniProt P60615). In words: alpha-bungarotoxin binders on microarray, profiling panel, artefact control for SMM control protein annotation, biochemical, small-molecule microarray, Alexa647 label, 635/667 nm fluorescence (AID 1117). The settings on record: alpha-BTX-A647 binding fluorescence, higher = more signal.
Sequence of Alpha-bungarotoxin (Bungarus multicinctus) (P60615 whole entry, looked up): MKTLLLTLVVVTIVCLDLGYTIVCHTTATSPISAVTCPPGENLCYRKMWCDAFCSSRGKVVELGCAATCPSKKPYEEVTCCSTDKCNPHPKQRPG

Sequence of Left-right determination factor 2 (Homo sapiens) (O00292 whole entry, looked up): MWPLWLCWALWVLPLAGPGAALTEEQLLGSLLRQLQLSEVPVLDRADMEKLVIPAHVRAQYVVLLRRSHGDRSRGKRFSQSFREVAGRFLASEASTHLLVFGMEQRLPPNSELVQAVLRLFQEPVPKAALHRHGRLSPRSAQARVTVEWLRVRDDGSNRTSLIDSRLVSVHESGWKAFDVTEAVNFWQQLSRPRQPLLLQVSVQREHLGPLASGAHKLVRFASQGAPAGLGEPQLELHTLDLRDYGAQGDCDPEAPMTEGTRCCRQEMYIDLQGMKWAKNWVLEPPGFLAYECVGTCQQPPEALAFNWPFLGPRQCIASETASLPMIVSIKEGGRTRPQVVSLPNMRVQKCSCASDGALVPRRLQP

For the compound `C=C(CCCC)/C(=C/C[C@H](OC(C)=O)c1ccc(CO)o1)c1cnc2ccccc2c1`, the composite z-score in test [1] was 1.11; in test [2], -0.179; in test [3], -0.531; in test [5], 1.35; in test [6], 1.21; in test [7], 0.497. For the same compound, the composite z-score in test [8] was found to be 1.49; in test [9], 0.601; in test [10], 1.69; in test [11] it was 1.39; in test [13] it was 0.487; in test [14], 0.229. The composite z-score in test [15] is -0.693; in test [16] it was -0.0478; in test [17], 0.292; in test [18], -0.28; in [19] it was -0.092; in [20] it was 1.73. For the same compound, the results for the z-score in test [4] and in test [12] were -0.276 (inactive) and -1.54, respectively.

For `O=c1oc(-c2ccccc2)nc2cc(Br)ccc12`, the composite z-score in [1] was 0.486; in test [2], -0.184; in test [3], -0.493; in test [5], 0.312; in [6], 0.838; in test [7] it was 0.448. The composite z-score in test [8] was 0.582; in test [9], 0.508; in [10] it was -0.0295; in test [11], 0.55; in [13], 0.69; in [14] it was -0.0114. Further, the composite z-score in test [15] is -0.427; in [16] it was -0.117; in test [17], -0.221; in test [18], -0.221; in test [19], 0.503; in test [20], 0.318. Also, the values for the z-score in [4] and in test [12] were -0.288 (inactive) and -1.04, respectively.

Turning to `CC(C)N1C(=O)[C@@]2(c3ccc([N+](=O)[O-])cc3)CC(=O)N(CC34CC5CC(CC(C5)C3)C4)[C@@H]2c2ccc(CO)cc21`, the composite z-score in test [1] is -0.732; in test [2] it was -0.0981; in [3], 0.226; in test [5] it was -0.51; in test [6], -0.829; in [7] it was -1.81. Further, the composite z-score is -0.603 in test [8]; -0.734 in [9]; 0.0207 in test [10]; -1.28 in [11]; -1.36 in test [13]; -0.251 in [14]. The composite z-score is 0.134 in test [15]; -0.316 in test [16]; -0.208 in test [17]; 0.705 in test [18]; -0.742 in [19]; -0.12 in [20]. The z-score in [4] is 0.477 (inactive); in [12], -1.21.

Turning to `CC(C)C[C@@H]1NC(=O)[C@H]2C[C@@H](C(=O)NCCCCCCNC(=O)CS)[C@@H](c3cccc(OCCO)c3)N2C1=O`, the composite z-score in test [1] is 1.54; in test [2], 0.0362; in test [3], -0.139; in test [5], 1.39; in [6], 1.27; in test [7] it was 1.23. Further, the composite z-score in test [8] worked out at 1.49; in test [9], 1.94; in [10] it was 0.525; in test [11], 1.41; in [13], 1.45; in [14], 0.83. The composite z-score is -0.587 in test [15]; -0.001 in test [16]; -0.282 in [17]; -0.152 in test [18]; 1.95 in test [19]; 1.17 in [20]. Further, the results for the z-score in test [4] and in [12] were -0.576 (inactive) and -0.117, respectively.

`COc1cc(C(O)C2C=CC3C(=O)N(c4ccccc4)C(=O)C3N2Nc2ccc(C#N)cc2)cc(OC)c1OC` (stereo not given): the composite z-score in [1] is 1.4; in [2], 1.45; in [3], 1.34; in test [5] it was 1.17; in [6], 1.33; in [7], -0.209. The composite z-score in [8] is 1.25; in test [9] it was -0.536; in test [10] it was 0.0506; in test [11], 0.626; in test [13] it was 0.305; in test [14] it was 2.23. The composite z-score was 1.19 in test [15]; 0.0115 in test [16]; 0.214 in [17]; 1.42 in test [18]; 1.52 in [19]; 2.79 in [20]. Besides, the z-score is 1.22 (inactive) in test [4] and 0.0783 in [12].

In the case of `O=C1O[C@@H](c2ccccc2)[C@@H](c2ccccc2)N2[C@@H](c3ccc(OCCO)cc3)[C@]3(C(=O)Nc4ccccc43)[C@@H](C(=O)Nc3nc4ccccc4s3)[C@H]12`, the composite z-score in [1] amounted to 1.66; in [2], 0.738; in test [3] it was 0.478; in test [5], 1.31; in test [6] it was 1.07; in test [7], 0.528. In addition, the composite z-score in test [8] turned out to be 1.15; in test [9], 0.651; in test [10] it was 0.411; in [11], 1.44; in test [13], 1.05; in test [14], 1.67. For the same compound, the composite z-score in test [15] stood at 0.241; in test [16], 0.105; in [17], 0.171; in [18] it was 1.27; in test [19] it was 1.5; in [20], 1.78. Besides, the z-score in [4] was -0.876 (inactive); in test [12], -2.66.
